In PubChem BioAssay (NCI):
The panel holds about 83,000 compounds, 20% with a hit somewhere; the sample as a whole holds those more often.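 Compound tested at a single concentration for 48 hours in 96-well plates; a percent growth value below 10 was scored as active.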 Values without a mark were called inactive. Activity calls are given as the source filed them.

Columns and labels:
Experiment in all cases: NCI-60 one-dose screen, 48 h (100 = growth as untreated, 0 = no growth, -100 = all killed)
Conditions in all cases: 10 µM unless noted
[1] = tested on: RPMI-8226 leukemia
[2] = tested on: OVCAR-8 ovarian
[3] = tested on: OVCAR-5 ovarian
[4] = tested on: OVCAR-4 ovarian
[5] = tested on: SK-OV-3 ovarian
[6] = tested on: IGROV1 ovarian
[7] = tested on: OVCAR-3 ovarian
[8] = tested on: HS 578T breast
[9] = tested on: T-47D breast
[10] = tested on: BT-549 breast
[11] = tested on: MDA-MB-435 melanoma
[12] = tested on: SW-620 colon
[13] = tested on: MCF7 breast
[14] = tested on: HCT-116 colon
[15] = tested on: HCC-2998 colon
[16] = tested on: KM12 colon
[17] = tested on: NCI/ADR-RES ovarian

SMILES	growth [1]	growth [2]	growth [3]	growth [4]	growth [5]	growth [6]	growth [7]	growth [8]	growth [9]	growth [10]	growth [11]	growth [12]	growth [13]	growth [14]	growth [15]	growth [16]	growth [17]
COc1ccccc1Nc1nnc(-c2ccc(Cl)cc2)o1	29.2%	60.1%	86.5%	68.3%	47.7%	52.8%	8.06% (active)	64.5%	32.4%	56.9%	-5.9% (active)	20.9%	17.1%	34.1%	82%	23.9%	–
O=S(=O)(Nc1nccs1)c1ccc(Nc2nc(-c3ccncc3)cs2)cc1	99.3%	121%	117%	115%	108%	84.1%	118%	96.8%	105%	–	112%	98.1%	94.3%	93.8%	–	105%	122%
COc1ccc(C2=NN(c3ccc(S(N)(=O)=O)cc3)C(c3ccc(Cl)cc3)C2)c(O)c1 (stereo not given)	4.28% (active)	54.6%	78.3%	50.5%	85.3%	50.1%	58.6%	70.5%	33.8%	–	47.2%	76.2%	28.2%	24.4%	60.6%	41.3%	52.5%
Nc1n[nH]c2cccc(C#Cc3cccc(NC(=O)c4cc(N5CCOCC5)cc(C(F)(F)F)c4)c3)c12	40.5%	45.5%	42.4%	51.5%	35.1%	9.97% (active)	67.3%	40.5%	28.3%	–	45.8%	46.6%	46.6%	19.4%	31.3%	54.5%	47%
C=C1C(=O)O[C@H]2[C@H]1CC/C(COC(=O)CCC(=O)OC/C1=C/CC[C@@]3(C)O[C@H]3[C@H]3OC(=O)C(=C)[C@@H]3CC1)=C\CC[C@@]1(C)O[C@@H]21	-0.781% (active)	32.8%	94.6%	47.3%	84.9%	11.5%	-11% (active)	79.6%	19.7%	67.1%	44.5%	5.48% (active)	12%	-43% (active)	93.8%	85%	–
COc1ccc2nc(-c3ccc(Cl)cc3)cc(-c3nnc(SC/C(=N/O)c4ccccc4)o3)c2c1	41.3%	49.7%	84.2%	16.7%	69.6%	50.8%	34%	71.9%	27%	–	47%	26.5%	19.9%	3.9% (active)	84%	58.1%	57.4%
O=[N+]([O-])c1cccc(CN(Cc2cccc([N+](=O)[O-])c2O)c2ccccc2)c1O	59.8%	83.2%	76.5%	68%	86.4%	60.4%	88.9%	94.6%	70.8%	–	91.4%	56.9%	84.8%	15.7%	67.1%	88.5%	76%
Cc1c(C(=O)Nc2nc3ccccc3[nH]2)cnn1-c1ccccn1	95.6%	98.3%	108%	105%	104%	114%	112%	112%	101%	111%	108%	107%	95.6%	97.3%	97.3%	103%	–
CC(C)CSc1nc(Nc2ccccc2)c(C#N)c(-c2ccc(F)cc2)n1	21.6%	29.4%	40.8%	-81.3% (active)	46.8%	1.71% (active)	-33.2% (active)	14.6%	29.1%	–	77.4%	55.2%	69%	7.9% (active)	69.1%	73.2%	41.1%
CC(=O)[C@@H]1CC[C@]2(C(=O)O)CC[C@]3(C)[C@H](CC[C@@H]4[C@@]5(C)Cc6c([nH]c7ccccc67)C(C)(C)[C@@H]5CC[C@]43C)[C@@H]12	43.2%	62.7%	101%	65.7%	86.6%	86.8%	54.1%	73.2%	65.5%	–	81.2%	54.5%	38.6%	43.5%	80.5%	42.2%	67.6%
N#Cc1c(NC(=O)c2cccs2)[n+]([O-])c2cc(C(F)(F)F)ccc2[n+]1[O-]	95.5%	95.4%	111%	94.1%	97.2%	-54.2% (active)	81.9%	84.5%	90.2%	–	106%	89%	98.7%	95.2%	99.2%	108%	107%
CCSc1ccc(C2C(Br)C(=O)N2c2cc(OC)c(OC)c(OC)c2)cc1 (stereo not given)	9.73% (active)	17.4%	31.1%	38.3%	21.8%	29.1%	3.63% (active)	8.62% (active)	67.4%	13.8%	-1.6% (active)	23%	13.2%	4.7% (active)	31.7%	17%	–
O=CN1N=C(c2ccc3c(c2)OCO3)CC1c1cccc(Nc2ccnc3cc(C(F)(F)F)ccc23)c1 (stereo not given)	40.2%	83.8%	97.7%	69.6%	77.4%	91.8%	67.4%	96.1%	45.8%	–	40.6%	95.1%	68.2%	74.5%	93.6%	66.6%	76.8%
CC[C@]12C=CCN3CC[C@@]4(c5ccc(OC)cc5N(C)[C@H]4[C@@](O)(C(=O)OC)[C@@H]1OC(=O)CCC(=O)O[C@H]1CC[C@H]4[C@@H]5CC[C@H]6CC(=O)CC[C@]6(C)[C@H]5CC[C@]14C)[C@@H]32	0.329% (active)	25.7%	34.6%	36.6%	35.3%	28.6%	23.8%	43.4%	8.78% (active)	11.6%	29.4%	21.3%	9.98% (active)	9.84% (active)	41.4%	22.4%	–
Cc1cc(C)c(NC(=O)c2sc3nc4c(cc3c2N)CCCCCC4)c(C)c1	66.3%	73.9%	95.3%	73.7%	44.6%	61.2%	15.8%	47.6%	44.5%	53.6%	4.56% (active)	36.2%	24.3%	57.3%	84.7%	49%	–
O=C(Nc1ccc2ncnc(Nc3cccc(C(F)(F)F)c3)c2c1)c1cccs1	40.8%	49.9%	63.9%	33.1%	83.7%	32.7%	29.1%	–	32.3%	71.8%	63.3%	27.7%	32.2%	38.3%	62.8%	49.6%	55.7%
